Several values for one entry are separate records, joined by “and”; a condition that tells them apart may be missing. Identical values can stand only once. Out of some 310,000 compounds screened, about 11,000 (3.5%) were called active. Where a call stands in place of a potency, no number is given. About 8% were inconclusive and are not listed. Calls follow the shape of the dose curve; as a rule, active = well fitted inhibition curve with a large enough effect; inconclusive = small, poorly fitted or top-dose-only effect, or effect the other way; inactive = flat fitted curve, though single readings scatter. Only a selection was taken, and actives are over-represented in it overall.
assay: VP16 counterscreen qHTS for inhibitors of ROR gamma transcriptional activity; settings: Drosophila S2 Gal4-VP16 UAS-luciferase, luminescence, 20 h; series mostly up to 53.6 µM;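 also: Gal4-VP16 expression switched on by copper sulfate through the metallothionein promoter; nearly all actives have a fitted effect of over 50% in size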
Excerpt: NIH Molecular Libraries Probe Production Network [MLPCN]
NIH Chemical Genomics Center [NCGC]
Assay Provider: Dan Littman, New York University
The retinoic acid-related orphan receptor (ROR) gamma is a transcription factor that has a central role in the differentiation of Th17 cells, a subset of T helper cells that secrete the inflammatory cytokines IL-17, IL-17F, and IL-22. Th17 cells have been implicated in graft versus host disease, autoimmune disease and asthma. ROR gamma is induced in naive T helper cells in the presence of TGF-beta combined with IL-6, IL-21, or IL-23, and thereafter directs the expression of the Th17 lineage cytokines. To identify nonspecific inhibitors, a Drosophila Schneider cell line was stably transfected with two vectors: a gene expressing a fusion of the Gal4 DNA binding domain and VP16 transactivation domain under the control of the metallothionine promoter and a Photinus luciferase reporter regulated by the Gal4 binding site enhancer, UAS. […] Small molecule inhibitors that inhibit components common to the RORgt and VP16 assays, such as the Gal4 DNA binding domain or the UAS luciferase reporter, will be active in both assays and thus scored as nonspecific.
For screening, 600 cells in 4 uL/well were dispensed into white solid 1536-well plates (Grenier) using a solenoid-based dispenser. Following transfer of 23 nL compound or DMSO vehicle by a pin tool, the plates were incubated 1 hr at ambient temperature, and 1 uL/well copper sulfate (700 uM final concentration) was added. The plates were centrifuged 15 s at 1000 RPM and incubated 20 hr at ambient temperature. After addition of 1.5 uL Photinus luciferase detection reagent, the plates were incubated 10 min at ambient temperature and then read by a ViewLux (Perkin Elmer) to detect luminescence.
Potency is read from the fitted curve at half-maximal effect.

Structure (SMILES)	Potency
Nc1nc(CC(=O)CSc2ccc(Cl)cc2)nc(Nc2ccc(F)cc2)n1	12.6 µM (active)
COc1ccc(NC(=O)c2cc(-c3cc(OC)c(OC)c(OC)c3)nc3ccccc23)c(OC)c1	inactive
Cc1ccc(OCC(=O)Nc2ccc3oc(=O)ccc3c2)cc1C	inactive
COc1ccc(CSc2nnnn2-c2ccc(C(=O)O)cc2)cc1	inactive
CCOC(=O)C1CN(S(=O)(=O)c2ccc(OC)cc2)c2cc(Cl)ccc2O1 (centres undefined)	inactive
Cc1nnc(SCC(=O)N/N=C/c2cn(-c3ccccc3)nc2-c2ccc(F)cc2)n1-c1ccccc1	inactive
O=C(Nc1ccc2c(c1)nc1n2CCCCC1)c1cc(S(=O)(=O)N2CCOCC2)ccc1Cl	12.6 µM (active)
CC(C)C(=O)Nc1c2c(nn1-c1ccccc1)CSC2	inactive
Oc1c(Cl)cc(Cl)c(Cl)c1Cc1c(O)c(Cl)cc(Cl)c1Cl	3.16 µM (active) and 7.08 µM (active) and 3.98 µM (active)
CC/C(=N\NC(=S)NC(C)C)c1ccc(OC(F)F)cc1	inactive
COc1cc(/C=C2\C(=N)N3N=C(CC(=O)N4CCOCC4)SC3=NC2=O)cc(OC)c1OC	inactive
O=C(CN(CC1CCCO1)C(=O)CNS(=O)(=O)c1ccc(Cl)cc1)NCc1ccccc1 (centres undefined)	inactive
COc1cc(/C(=C/c2ccccc2)c2ccccc2)c2c(c1)oc1ccccc12	inactive
COc1cc(NC(=O)C2=CC(c3ccc(C)cc3)=NS(=O)(=O)N2C)cc(OC)c1OC	inactive
CCCn1nc(NC(=O)C(C)C)c2cc3cc(OC)ccc3nc21	inactive
O=C(O)CCC(=O)Nc1ccc(OCC2CCCO2)cc1 (centres undefined)	inactive
O=C1N=C(N2CCc3ccccc3C2)S/C1=C\c1ccc(O)cc1	1.58 µM (active)
Cc1cc(C(=O)NC2CC(C)(C)Cc3c2cnn3-c2ccccc2)n[nH]1 (centres undefined)	inactive
CC(C)(C)NS(=O)(=O)c1ccc(NC(=O)C2CCCO2)cc1 (centres undefined)	inactive
CC1CCCN(CCCNC(=O)CN2C(=O)COc3ccc(S(=O)(=O)N4CCOCC4)cc32)C1 (centres undefined)	inactive
CC1=C(C(=O)NC2CC(C)(C)Cc3c2cnn3-c2ccc(C)cc2)OCCO1 (centres undefined)	inactive
COc1ccc(NC(=O)C2COc3ccccc3O2)cc1 (centres undefined)	inactive
Fc1cc(F)c2nc(Nc3nc4c(F)cccc4s3)sc2c1	7.08 µM (active)
CCCn1c(C(Cc2ccccc2)NC(=O)COC)nc2ccccc21 (centres undefined)	inactive
O=C(N/N=C/c1cc([N+](=O)[O-])ccc1O)/C(=C\c1cccs1)NC(=O)c1ccccc1	10 µM (active)
O=C(O)c1ccc(/C=N/NC(=O)c2ccc(Br)cc2)cc1	inactive
Cc1cc(C(=O)NCCCc2ccccc2)no1	inactive

Structure (SMILES)	Potency
Cc1ccc(S(=O)(=O)N2CCN=C2SCc2c(F)cccc2Cl)cc1	inactive
Cc1ccc(N/C=C/C(=O)c2ccccc2)cc1C	inactive
COc1ccc(C(=O)NC(=S)NC2CCCCC2)cc1	6.31 µM (active)
CC(=O)Nc1cccc([N+](=O)[O-])c1	inactive
Cc1ccc(-n2nc3cc(Cl)c(NC(=O)c4ccco4)cc3n2)cc1	inactive
O=C(/C=C/c1ccc(Cl)c([N+](=O)[O-])c1)c1cccnc1	inactive
Cc1nn(-c2ccccc2)c2c1c(C)c(CCC(=O)NCC1CCCO1)c(=O)n2C (centres undefined)	inactive
CCN1CCN(C(c2cccnc2)c2cc(Cl)c3cccnc3c2O)CC1 (centres undefined)	5.01 µM (active)
Cc1nc2ccccc2c(C)c1C(=O)c1ccc(F)cc1	inactive
COc1ccc(CN(C)C(=O)c2cc(-c3ccc(C)cc3C)nc3ccccc23)c(OC)c1OC	inactive
COc1cc(C(=O)NC2CCN(Cc3ccccc3)CC2)cc(Cl)c1OC(C)C	inactive
O=C(Nc1ccccc1N1CCCC1)c1ccc2ccccc2c1	inactive
CN(Cc1ccccc1)C(=O)CCc1ccccc1	inactive
CC(C)c1ccc(C2C(C(=O)c3ccco3)=C(O)C(=O)N2CC2CCCO2)cc1 (centres undefined)	inactive
Cc1cccc(/C(N)=N/OC(=O)c2ccccc2Cl)c1	5.01 µM (active)
Cc1ccc(NC(=O)c2c(NC(=O)CCC(=O)O)sc3c2CCCCC3)cc1	inactive
O=C(N/N=C/c1ccc(OC(=O)c2ccccc2Cl)cc1)c1ccc(O)cc1	inactive
N#Cc1ccccc1NC(=O)c1ccc2c(c1)OCO2	inactive
Cc1cccc(N2CCN(C(=O)c3cccc(N4C(=O)C5C6C=CC(C6)C5C4=O)c3)CC2)c1C (centres undefined)	inactive
CC1CC(=S)Nc2ccccc2N1Cc1ccccc1 (centres undefined)	3.16 µM (active)
O=c1[nH]c(/C=C\c2cccc(C(F)(F)F)c2)nc(O)c1[N+](=O)[O-]	inactive
CC(C)C[C@@H](NC(=O)[C@H]1CCCN1C(=O)Cc1ccccc1)C(N)=O	inactive
C=CCn1c(-c2ccc3[nH]c(C)c(C)c3c2)n[nH]c1=S	12.6 µM (active)
c1csc(-c2nc(-c3ccncc3)no2)c1	inactive
C/C(=N/NC(=O)c1cc(Cl)ccc1O)C12CC3CC(CC(C3)C1)C2	inactive
COc1cccc(CNc2ncc(-c3ccccc3)n2C)c1	inactive
Cc1sc2ncn(CC(=O)NCCCC(=O)N(C)Cc3ccccc3)c(=O)c2c1C	inactive

Reference: PubChem BioAssay AID2546 (National Center for Advancing Translational Sciences (NCATS), 2010)
